Screening data from PubChem BioAssay.
MEKK3 PB1 HTS: modulators of MEKK3-MEK5 PB1 binding, primary screen, biochemical, wildtype MEKK3, multiplex bead flow cytometry, Alexa488-MEK5. Mitogen-activated protein kinase kinase kinase 3 (Homo sapiens), Q99759. bead-based flow cytometry, Alexa488-MEK5 binding to MEKK3; actives lie on both sides; 0 = blocked by unlabeled MEK5, 100 = vehicle. binding response (% of control), % at 10 µM. 1.4% of 290,000 active. AID 1529, 2009;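 active means binding response more than 3 SD above or below the average of its plate-row segment, actives on both sides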;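 further: Alexa488 bead fluorescence after subtracting the streptavidin-only scavenger bead signal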
UBC13 polyUb: UBC13 polyubiquitin chain formation inhibitors, primary screen, biochemical, TR-FRET, uHTS | inhibition, % at 20 µM | 0.47% of 330,000 active; in the data active means inhibition above about 45%, passing the limit was not always enough
Target sequence (P61088 whole entry, looked up): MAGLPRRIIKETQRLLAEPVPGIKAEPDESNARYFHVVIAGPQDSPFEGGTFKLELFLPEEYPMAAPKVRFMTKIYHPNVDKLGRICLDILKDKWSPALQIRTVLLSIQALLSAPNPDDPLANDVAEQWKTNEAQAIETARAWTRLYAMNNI
MEKK2 mut-MEK5: MEK5 binding signal on mutant MEKK2 PB1, primary screen, biochemical, multiplex bead flow cytometry, Alexa488-MEK5; percent response, % at 10 µM; 0.35% of 290,000 active; Alexa488-MEK5 binding to MEKK2 mutant; in the data active means percent response above about 24%, passing the limit was not always enough
Rce1 inhib: yeast Rce1p protease inhibitors, primary screen, biochemical, fluorescence, cell-free homogeneous. CAAX prenyl protease 2 (Saccharomyces cerevisiae (strain ATCC 204508 / S288c)), Q03530. yeast membranes, quenched prenylated peptide cleavage fluorescence. calls only. 0.27% of 290,000 active;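 active means fall in fluorescence gain of 50% or more versus controls, with final raw signal at or below 3038400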;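 further: plate controls were neutral control wells for no effect and wells lacking membranes for full effect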
Target sequence (Q03530 whole entry, looked up): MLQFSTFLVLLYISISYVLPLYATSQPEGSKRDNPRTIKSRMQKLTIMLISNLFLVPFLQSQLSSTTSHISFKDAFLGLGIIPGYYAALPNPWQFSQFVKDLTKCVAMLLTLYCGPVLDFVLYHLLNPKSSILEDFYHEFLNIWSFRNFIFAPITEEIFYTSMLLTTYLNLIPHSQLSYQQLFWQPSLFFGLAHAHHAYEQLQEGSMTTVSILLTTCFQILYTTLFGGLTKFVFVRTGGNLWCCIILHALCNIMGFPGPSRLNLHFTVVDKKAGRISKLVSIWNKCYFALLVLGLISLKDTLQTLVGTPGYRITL
MEKK2wt PB1 HTS: modulators of MEK5 binding to wildtype MEKK2, primary screen, biochemical, multiplex bead flow cytometry, Alexa488-MEK5; 1.1% of 290,000 active; Alexa488-MEK5 binding to MEKK2 WT; actives lie on both sides; binding response (% of control), % at 10 µM; in the data active means binding response below about 67% or above about 130%
MEKK2wt confirm: modulators of MEK5 binding to wildtype MEKK2, confirmation, biochemical, single concentration, multiplex bead flow cytometry; shares compounds with MEKK3 PB1 HTS; Alexa488-MEK5 binding to MEKK2 WT; actives lie on both sides; binding response (% of control), % at 10 µM; 2.4% of 5,900 active; AID 1892, 2009; in the data active means binding response below about 16% or above about 210%; inactive means in between
MEKK2mut-MEK5: mutant MEKK2 PB1-MEK5 binding signal retest – biochemical, single concentration, multiplex bead flow cytometry, confirmation | Alexa488-MEK5 binding to MEKK2 mutant | 2% of 5,900 active | shares compounds with MEKK3 PB1 HTS | percent response, % at 10 µM; in the data active means percent response mostly above about 71%, no sharp cut-off; inactive means mostly below about 38%;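 further: higher means compound restores mutant binding toward wildtype level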
MEKK3-MEK5 inh: MEKK3 wild-type PB1 binding to MEK5, inhibitors, confirmation, biochemical, bead multiplex flow cytometry, single concentration, wildtype; Alexa488-MEK5 binding to MEKK3; stronger effect = lower value; shares compounds with MEKK3 PB1 HTS; 1.8% of 5,900 active; AID 1894, 2009; binding response (% of control), % at 10 µM;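 active means binding response below 72% of control, or above a set upper limit, though filed actives all read lower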;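 further: 100% = DMSO only wells and 0% = binding blocked by excess unlabeled MEK5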
* marks the source's active call; other numbers are inactive results; i = inactive; . = no result shown; [ ] = dose if it differs, or a comment. Most compounds without a hit are left out; they make up all but 2.5% or so of the library.

SMILES | MEKK3 PB1 HTS | UBC13 polyUb | MEKK2 mut-MEK5 | Rce1 inhib | MEKK2wt PB1 HTS | MEKK2wt confirm | MEKK2mut-MEK5 | MEKK3-MEK5 inh
CCOCCOC(=O)C1=C(C)N(C)C(=O)NC1c1ccccc1Cl (stereo unspecified) | 1.0*[inhibitor] | -4 | -19 | i | 0.0*[inhibitor] | 104 | 2 | 102
Cc1cnc(C(=O)OCC(=O)N2CCN(S(=O)(=O)c3ccc(Cl)cc3)CC2)cn1 | . | -4 | . | i | . | . | . | .
COc1ccc(OC)c(NS(=O)(=O)c2ccc3c(c2)C(C)(C)C(=O)N3C)c1 | 101 | -8 | 0 | i | 104 | . | . | .
CCn1c(SCC(=O)N/N=C/c2ccc(O)c(OC)c2)nc2ccccc21 | 163* | 5 | 1 | i | 112 | 97 | 0 | 96
Cc1cc(N2CCN(C)CC2)nc2ccc(NC(=S)N3CCCCC3)cc12 | 101 | . | 9 | i | 125 | . | . | .
Cc1cc(OCC(=O)NC(C)(C)C)ccc1Cl | 128* | 8 | 1 | i | 105 | 99 | 3 | 103
CCCCN(C(=O)c1cc2c(s1)CCCCC2)c1c(N)n(CC(C)C)c(=O)[nH]c1=O | . | -4 | . | . | . | . | . | .
O=C(CCNS(=O)(=O)c1ccccc1F)OCc1ccccc1Cl | . | 16 | . | . | . | . | . | .
COc1cc2c(cc1OC)C(C)N(C(=O)[C@@H](NC(=O)c1ccccc1)C(C)C)CC2 (stereo partly specified) | 103 | 4 | 0 | i | 103 | . | . | .
CCOC(=O)N/N=C(\C)c1ccc(C)c([N+](=O)[O-])c1 | 132* | -1 | 1 | i | 108 | 97 | -1 | 99
O=C1c2ccccc2S(=O)(=O)c2cc(N3CCOCC3)ccc21 | 82*[inhibitor] | -42 | -5 | i | 88 | 98 | -7 | 99
Cc1cc(-c2csc(N)n2)c(C)n1C | 99 | 28 | 9 | i | 102 | . | . | .
COc1ccc(NC(=O)COc2nsnc2N2CCCCC2)cc1 | 27*[inhibitor] | 3 | -33 | i | 44*[inhibitor] | 95 | -1 | 99
O=C(Cn1cc(C(F)(F)F)cc(Cl)c1=O)NCc1ccccc1 | 99 | -10 | -1 | i | 103 | . | . | .
CCN1/C(=C/c2ccc3cc(C)ccc3[n+]2C)Sc2ccc3sccc3c21 | 0.0*[inhibitor] | . | . | . | . | 7.0*[inhibitor] | -33 | 31*
COc1ccc(OCC(=O)NNC(=S)NC(=O)C2CCCCC2)cc1 | 106 | 0 | 7 | . | 111 | . | . | .
COC(=O)c1cc(C(=O)NCc2ccccc2)c(=O)[nH]c1C | 3.0*[inhibitor] | 1 | -19 | i | 3.0*[inhibitor] | 100 | -2 | 102
Cc1ccccc1CN1C(=O)c2ccccc2Sc2ccc(C(=O)NCCN3CCOCC3)cc21 | 106 | 4 | 4 | i | 110 | . | . | .
CNC(=O)OC(C)CNS(=O)(=O)c1ccc(C)cc1 (stereo unspecified) | 2.0*[inhibitor] | -2 | -21 | i | 2.0*[inhibitor] | 104 | 18 | 104
Cn1c(=O)c2c(ncn2CC(=O)N2CCOCC2)n(C)c1=O | 100 | 0 | 0 | i | 102 | . | . | .
Cc1ccc(NC(=O)CN2C(=O)NC(Cc3c[nH]c4ccccc34)C2=O)cc1 (stereo unspecified) | . | -10 | . | . | . | . | . | .
Cc1ccc(S(=O)(=O)NC(Cc2ccccc2)C(=O)O)cc1 (stereo unspecified) | 1.0*[inhibitor] | -3 | -27 | i | -3.0*[inhibitor] | 91 | -6 | 96
COc1ccc(C(CCNCc2ccc(OC(C)C)cc2)c2ccccc2OC)cc1 (stereo unspecified) | 111 | 25 | 40* | i | 199* | 198 | 70* | 111
Cc1ccc(S(=O)(=O)N2CCN(C(=O)CC(C)n3nc(C)c(Cl)c3C)CC2)cc1 (stereo unspecified) | 105 | -10 | -3 | i | 105 | . | . | .
Cc1nn2c(N)csc2nc1=O | 62*[inhibitor] | -7 | -6 | i | 69*[inhibitor] | 59 | -24 | 51*
SMILES | MEKK3 PB1 HTS | UBC13 polyUb | MEKK2 mut-MEK5 | Rce1 inhib | MEKK2wt PB1 HTS | MEKK2wt confirm | MEKK2mut-MEK5 | MEKK3-MEK5 inh
O=C(CO/N=C/c1ccccc1OC(F)F)N1CCc2ccccc21 | 101 | -2 | 19 | i | 103 | . | . | .
COc1ccc(CNCc2cn(-c3cccc(F)c3)nc2-c2ccc(C)o2)cc1 | 101 | 4 | 26 | i | 168* | 172 | 31 | 109
Cc1ccc(/C=C\c2nccc3c2[nH]c2ccccc23)cc1 | 105 | 2 | 26 | i | 174* | 190 | 68 | 111
O=C(COc1ccccc1[N+](=O)[O-])N/N=C/c1ccc(O)cc1 | 136* | -9 | 0 | i | 102 | 103 | 1 | 105
Cc1cccc(C)c1NC(=O)CS(=O)CC(=O)NC1CCCc2ccccc21 (stereo unspecified) | 132* | -16 | 6 | . | 128 | 99 | -3 | 100
S=C(NCCC(c1ccccc1)c1ccccc1)Nc1cccc(Cl)c1 | 95 | -2 | 32* | i | 5.0* | 105 | -5 | 102
CCOC(=O)Cc1csc(NC(=O)c2c(O)c3ccccc3n(CC(C)C)c2=O)n1 | 73*[inhibitor] | -30 | -9 | i | 78 | 106 | 6 | 106
COc1ccc(/C=N/N=C2\SCC(=O)N2c2c(C)n(C)n(-c3ccccc3)c2=O)cc1OC | 146* | 1 | 4 | i | 108 | 102 | 2 | 104
Cc1ccc(OCCN2CCN(CC(O)Cn3c4ccccc4c4ccccc43)CC2)cc1 (stereo unspecified) | 106 | 5 | 59* | i | 239* | 142 | 26 | 106
Cc1sc(NC(=O)CN2CCOCC2)nc1-c1ccc2c(c1)CCN2S(=O)(=O)c1ccccc1 | 95 | 6 | 0 | i | 95 | . | . | .
CN(C)CCCN(C(=O)/C=C/c1cccs1)c1nc2ccc(F)cc2s1 | 107 | 2 | 30 | i | 152* | 149 | 30 | 108
CCn1c2ccc(F)cc2c2nc3ccccc3nc21 | 100 | 34 | -4 | i | 82 | . | . | .
